Hit rate of the full screen: of about 330,000 compounds, about 220 (0.067%) were called active. Only a selection was taken, and actives are over-represented in it overall. Values without a mark were called inactive.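 Rule for the calls: active = over half of replicate activation scores above 10%, or exactly half above 10 with the replicate mean above 10; inconclusive = replicate mean below 10 yet half the replicates above 10; inactive = over half of replicates below 10.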

The assay can be described thus: caspase 3/7 activation in MEF A1-2A-BIM cells, primary screen, A1 inhibitor project, cell-based, luminescence, HTS (AID 2462). The following applies: Caspase-Glo 3/7 luminescence, 3 h, active compounds read high, percent of clofoctol response, vehicle zero, concentration not given here.
In the case of `O=C1CCC(C(=O)N2CCC(O)(c3ccccc3)CC2)CN1CCc1ccccc1` (stereo unspecified), the caspase activation is 0.199%.
For `O=C(NCc1ccccc1)C1CCCN(c2nc3ccsc3c(=O)s2)C1` (stereo unspecified) the value was -0.382%; for `COc1cccc(NC(=O)CN(C)C(C)C(=O)Nc2ccc(C#N)cc2)c1` (stereo unspecified), 0.554%; for `Cc1[nH]n(-c2ccccc2)c(=O)c1/C=N/NC(=O)c1ccoc1C`, -3.41%.
As for `O=C1CC(Cc2ccccc2)C(=O)N1c1ccc(Cl)cn1` (stereo unspecified), the caspase activation was -0.386%.
On to `NC(=O)C1CCCN(CC(=O)N2CCN(c3ccccc3)CC2)C1` (stereo unspecified), for which the caspase activation was -0.0385%.
On to `CCS(=O)(=O)c1cc([N+](=O)[O-])c(Sc2ccccc2N)s1`, for which the caspase activation was 1.52%.
Take `CCOC(=O)CSc1nc(C)cc2c1C(=O)OC2`: the caspase activation was 0.711%.
For the molecule `Cc1cc(NC(=O)CSc2nc3cc(Cl)ccc3c(=O)n2Cc2ccco2)no1`, the caspase activation is 29.5% (active).
For `O=C(CCc1nnc2ccc(NCc3ccccc3Cl)nn12)NCC1CCN(C2CCCC2)C1` (stereo unspecified) the value was -0.323%.
For `CCc1ccc(OCC2c3cc(OC)c(OC)cc3CCN2C(C)=O)cc1` (stereo unspecified) the value was 0.768%; for `COC(=O)Nc1ncc(CN2CCCCC2)s1`, 0.0297%; for `Nc1nc(Br)c2ccccc2c1-c1ccc(F)cc1`, -0.0976%.
Take `C=CCC1(C#N)C(=S)NC(C)=C(C(=O)OCC)C1c1ccccc1` (stereo unspecified): the caspase activation was 0.0109%.
For `CC(C)(C)N(Cc1ccccc1)C(=O)COC(=O)CCc1c[nH]c2ccccc12`, the caspase activation is -1%.
For `O=c1c2ccccc2ccc2ccc(P(=O)(O)O)cc12`, the caspase activation was 0.843%.
`CCOC(=O)C(NC(=O)CC(C)C)(Nc1sc2c(c1C(N)=O)CCCC2)C(F)(F)F` (stereo unspecified): the caspase activation is 0.722%.
On to `Cc1ccc(CC2C(=O)N(c3ccc(F)cc3)C(=O)C2C)cc1` (stereo unspecified), for which the caspase activation was 0.618%.
Consider `Cc1ccc(-n2c(SCC(=O)Nc3ncc(Cl)cc3Cl)nc3ccccc32)cc1`, for which the caspase activation was 0.221%.
For `COc1ccc(OC)c(/C=C/C(=O)c2ccc3c(c2)OCO3)c1`, the caspase activation was -0.508%.
Consider `O=C(NCCN1CCN(C(=O)c2cccc([N+](=O)[O-])c2)CC1)C(=O)NCc1ccc(Cl)cc1`, for which the caspase activation was -0.117%.
As for `CSc1nnnn1-c1c(C)cc(C)cc1C`, the caspase activation was -0.157%.
The figure for `COc1cccc(NC(=O)CN(C)C(=O)/C=C/c2cc(OC)ccc2OC)c1` is -0.126%; for `CCC1=NN(C(=O)Cc2ccc([N+](=O)[O-])cc2)C(O)(c2ccc(Br)cc2)C1` (stereo unspecified) it is 1.08%; for `Cc1ccc(NC(=O)/C(=C/c2ccc([N+](=O)[O-])cc2)NC(=O)c2ccccc2)cc1` it is -0.427%.
`CN(c1ccc2nc3ccccc3c(=O)n2n1)C1CCCCC1`: the caspase activation was 0.636%.
For the molecule `CCC1(C(=O)c2ccccc2)C(c2cccc([N+](=O)[O-])c2)C1(C(=O)OC)C(=O)OC` (stereo unspecified), the caspase activation is -0.612%.
As for `Cc1cccc(NS(=O)(=O)c2ccc(C)c(C(=O)NCC(c3ccccc3)N(C)C)c2)c1` (stereo unspecified), the caspase activation is 1.2%.
For `COC(=O)C(=Nc1ccccc1)/C(C(=O)C(=O)N(C)c1ccccc1)=C(\O)c1ccc(Cl)cc1` the value was -1%.
Regarding `COc1ccc(CNC(=O)CN2CCC(n3nnc4cc(F)ccc43)CC2)cc1`, the caspase activation was -0.421%.
Turning to `Cc1ccc(S(=O)(=O)N2CCN(C(=O)CN3C(=O)NC(C)(c4ccc(Cl)cc4)C3=O)CC2)c(C)c1` (stereo unspecified), the caspase activation is -0.688%.
Turning to `Cc1ccc(S(=O)(=O)c2c[nH]c3ccc(C)cc3c2=O)cc1`, the caspase activation was -2.55%.
Consider `COC(=O)c1ccc(/C=C/c2c(-c3ccc(OC)cc3)sc3ccccc23)cc1`, for which the caspase activation is 0.0613%.
Regarding `Cc1ccc(CNC(=O)C2CCCN2C(=O)NCc2ccccc2)cc1` (stereo unspecified), the caspase activation is 0.299%.
For `N#CCOc1ccc(C2=NO[C@@H]3[C@@H]4C[C@@H]([C@H]5C(=O)N(c6ccc7c(c6)OCO7)C(=O)[C@@H]45)[C@H]23)cc1` the value was 0.442%; for `O=C(NC(=S)Nc1ccc2oc(=O)ccc2c1)c1ccc(-c2cccc(Cl)c2Cl)o1`, 0.568%; for `CC(C)N(C(=O)CN1CCN(S(=O)(=O)c2ccc(Br)s2)CC1)C(C)C`, 1.33%.
For the molecule `Cc1ccc(-n2ncc3c2CC(C)(C)CC3NC(=O)CCc2cnn(C)c2)cc1` (stereo unspecified), the caspase activation is 0.222%.
For `CCOC(=O)CSC1=N/C(=C/c2ccc(-n3cncn3)cc2)C(=O)N1C(C)=O` the value was 8.99% (active).
The figure for `CC(NC(=S)Nc1ccccc1)C1COc2ccccc2O1` (stereo unspecified) is -0.247%; for `CN(C(=O)c1cccc(NC(=O)C2CCN(C(=O)OC(C)(C)C)CC2)c1)C1CCC1` it is 0.788%.

The values above are taken from PubChem BioAssay AID2462 (Broad Institute, 2010).
